Data published in the supplement of paper PMC11732987, “Enantioselective OTUD7B fragment discovery through chemoproteomics screening and high-throughput optimisation” (Communications Chemistry, 2025).

Columns and labels:
Assay in all cases: log2 ratio of Biotin-Ahx-Ub-VS probe labelling (compound/DMSO); higher = less target engagement, active = hit call of the paper (q ≤ 0.05, log2 ratio ≤ -1)
Conditions in all cases: treatment time: 3 h
[1] = compound: CCC1N(CCc2sccc12)C(=O)CCl
How it was run: (§1)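 DUBs in HEK293T lysate were labelled with Biotin-Ahx-Ub-VS (0.5 µM final, 1 h) after a 3 h treatment with compound at 50 or 200 µM or with DMSO, done in triplicate on 495 µg of lysate per sample. NeutrAvidin-enriched proteins were digested with LysC and trypsin and run by diaPASEF LC-MS/MS. Median-normalised label-free quantities gave average base-two log ratios of compound to DMSO by unpaired t-test, restricted to proteins with at least 2 unique peptides.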

[2] = compound: CN1c2ccccc2C(CS1(=O)=O)NC(=O)CCl
How it was run: as §1

[3] = compound: Cl.ClCC(=O)N1CCc2ncncc2C1
How it was run: as §1

[4] = compound: Cl.Cn1ncc2C(CCCc12)NC(=O)CCl
How it was run: as §1

[5] = compound: ClCC(=O)NC1CCOc2ccccc12
How it was run: as §1

[6] = compound: ClCC(=O)NC1CCCc2ccccc12
How it was run: (§2)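 The values are mean compound-versus-vehicle ratios derived by unpaired t-test. For 3 h, triplicate HEK293T lysate samples (495 µg each) were treated with compound at a series of concentrations or with vehicle, after which Biotin-Ahx-Ub-VS was added to 0.5 µM final for 1 h. Labelled deubiquitinases were enriched with NeutrAvidin, digested with LysC and trypsin, and analysed by diaPASEF LC-MS/MS. Ratios are log2 values from global-median-normalised Spectronaut label-free quantities, using proteins with two or more unique peptides.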

[7] = compound: ClCC(=O)N[C@@H]1CCCc2ccccc12
How it was run: as §2

[8] = compound: ClCC(=O)N[C@H]1CCCc2ccccc12
How it was run: as §2

[9] = compound: CCC1N(CCc2cc(OC)c(Cl)cc12)C(=O)CCl
How it was run: as §1

[10] = compound: CCCC1N(CCc2cc(OC)c(OC)cc12)C(=O)CCl
How it was run: as §1

Measured: log2 ratio of Biotin-Ahx-Ub-VS probe labelling

USP48 (UniProt Q86UV5)
Chain of UniProt Q86UV5 (Q86UV5 whole entry): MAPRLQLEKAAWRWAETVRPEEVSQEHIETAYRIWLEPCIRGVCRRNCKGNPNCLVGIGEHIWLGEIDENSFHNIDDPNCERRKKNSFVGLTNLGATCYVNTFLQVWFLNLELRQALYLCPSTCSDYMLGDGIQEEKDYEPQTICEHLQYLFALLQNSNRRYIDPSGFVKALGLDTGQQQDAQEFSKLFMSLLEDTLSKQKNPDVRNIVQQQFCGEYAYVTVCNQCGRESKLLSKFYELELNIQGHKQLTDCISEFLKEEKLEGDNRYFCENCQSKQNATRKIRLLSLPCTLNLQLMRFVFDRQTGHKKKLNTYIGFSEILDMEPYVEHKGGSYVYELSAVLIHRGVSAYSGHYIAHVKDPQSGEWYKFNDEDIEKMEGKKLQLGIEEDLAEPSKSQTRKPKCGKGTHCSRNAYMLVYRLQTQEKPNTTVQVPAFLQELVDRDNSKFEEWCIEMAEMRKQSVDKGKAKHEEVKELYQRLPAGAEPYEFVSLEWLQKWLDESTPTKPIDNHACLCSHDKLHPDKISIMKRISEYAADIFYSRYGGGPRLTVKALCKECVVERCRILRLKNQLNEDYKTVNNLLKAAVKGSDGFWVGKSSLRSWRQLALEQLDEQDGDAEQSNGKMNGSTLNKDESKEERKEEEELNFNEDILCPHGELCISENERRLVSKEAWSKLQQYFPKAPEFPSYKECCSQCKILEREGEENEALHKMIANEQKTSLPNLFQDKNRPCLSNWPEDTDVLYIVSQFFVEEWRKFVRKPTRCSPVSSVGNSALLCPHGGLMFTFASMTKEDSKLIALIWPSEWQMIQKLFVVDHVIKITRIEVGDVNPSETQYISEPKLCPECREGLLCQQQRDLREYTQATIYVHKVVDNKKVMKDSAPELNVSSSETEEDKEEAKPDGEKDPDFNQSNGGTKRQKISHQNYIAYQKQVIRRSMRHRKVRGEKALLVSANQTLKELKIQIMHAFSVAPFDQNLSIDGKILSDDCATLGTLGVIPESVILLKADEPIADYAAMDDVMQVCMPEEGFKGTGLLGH
inactive: [1]; compound concentration: 50uM 0.0438 | [1]; compound concentration: 200uM -0.229 | [2]; compound concentration: 50uM -0.0584 | [2]; compound concentration: 200uM -0.173 | [3]; compound concentration: 50uM 0.0472 | [3]; compound concentration: 200uM -0.0578 | [4]; compound concentration: 50uM 0.11 | [4]; compound concentration: 200uM -0.141 | [5]; compound concentration: 50uM -0.181 | [5]; compound concentration: 200uM 0.181 | [6]; compound concentration: 0.78uM -0.207 | [6]; compound concentration: 1.56uM -0.126 | [6]; compound concentration: 3.13uM -0.133 | [6]; compound concentration: 6.25uM -0.353 | [6]; compound concentration: 12.5uM -0.196 | [6]; compound concentration: 25uM -0.157 | [6]; compound concentration: 50uM -0.212 | [6]; compound concentration: 100uM -0.103 | [6]; compound concentration: 200uM -0.378 | [7]; compound concentration: 0.78uM -0.118 | [7]; compound concentration: 1.56uM 0.0156 | [7]; compound concentration: 3.13uM -0.424 | [7]; compound concentration: 6.25uM -0.193 | [7]; compound concentration: 12.5uM -0.0735 | [7]; compound concentration: 25uM -0.174 | [7]; compound concentration: 50uM -0.19 | [7]; compound concentration: 100uM -0.106 | [7]; compound concentration: 200uM -0.351 | [8]; compound concentration: 0.78uM -0.189 | [8]; compound concentration: 1.56uM -0.192 | [8]; compound concentration: 3.13uM -0.141 | [8]; compound concentration: 6.25uM -0.00525 | [8]; compound concentration: 12.5uM -0.0911 | [8]; compound concentration: 25uM -0.00111 | [8]; compound concentration: 50uM -0.0046 | [8]; compound concentration: 100uM -0.171 | [8]; compound concentration: 200uM -0.203 | [9]; compound concentration: 50uM -0.171 | [9]; compound concentration: 200uM -0.314 | [10]; compound concentration: 50uM -0.217 | [10]; compound concentration: 200uM -0.148

EIF3F (UniProt O00303)
Chain of UniProt O00303 (O00303 whole entry): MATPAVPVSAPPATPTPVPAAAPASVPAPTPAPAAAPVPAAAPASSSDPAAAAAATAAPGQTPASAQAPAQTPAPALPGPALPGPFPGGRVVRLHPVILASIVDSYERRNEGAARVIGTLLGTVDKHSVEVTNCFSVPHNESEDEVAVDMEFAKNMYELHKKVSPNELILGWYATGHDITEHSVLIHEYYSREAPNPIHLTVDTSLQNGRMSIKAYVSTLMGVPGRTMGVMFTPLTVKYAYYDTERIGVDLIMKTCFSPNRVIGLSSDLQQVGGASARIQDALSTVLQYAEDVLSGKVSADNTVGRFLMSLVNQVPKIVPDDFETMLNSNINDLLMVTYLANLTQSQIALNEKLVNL
inactive: [1]; compound concentration: 50uM -0.16 | [1]; compound concentration: 200uM -0.05 | [2]; compound concentration: 50uM -0.111 | [2]; compound concentration: 200uM -0.0123 | [3]; compound concentration: 50uM 0.026 | [3]; compound concentration: 200uM -0.017 | [4]; compound concentration: 50uM -0.0544 | [4]; compound concentration: 200uM -0.232 | [5]; compound concentration: 50uM -0.204 | [5]; compound concentration: 200uM 0.0458 | [6]; compound concentration: 0.78uM -0.0827 | [6]; compound concentration: 1.56uM 0.0402 | [6]; compound concentration: 3.13uM -0.164 | [6]; compound concentration: 6.25uM -0.148 | [6]; compound concentration: 12.5uM 0.141 | [6]; compound concentration: 25uM -0.0954 | [6]; compound concentration: 50uM -0.209 | [6]; compound concentration: 100uM -0.401 | [6]; compound concentration: 200uM -0.0132 | [7]; compound concentration: 0.78uM -0.295 | [7]; compound concentration: 1.56uM 0.0826 | [7]; compound concentration: 3.13uM -0.0906 | [7]; compound concentration: 6.25uM -0.461 | [7]; compound concentration: 12.5uM -0.244 | [7]; compound concentration: 25uM -0.214 | [7]; compound concentration: 50uM -0.034 | [7]; compound concentration: 100uM 0.00457 | [7]; compound concentration: 200uM 0.0644 | [8]; compound concentration: 0.78uM -0.0754 | [8]; compound concentration: 1.56uM -0.0584 | [8]; compound concentration: 3.13uM -0.182 | [8]; compound concentration: 6.25uM 0.0402 | [8]; compound concentration: 12.5uM -0.0792 | [8]; compound concentration: 25uM -0.00315 | [8]; compound concentration: 50uM -0.0696 | [8]; compound concentration: 100uM -0.0985 | [8]; compound concentration: 200uM -0.313 | [9]; compound concentration: 50uM -0.015 | [9]; compound concentration: 200uM -0.16 | [10]; compound concentration: 50uM -0.0996 | [10]; compound concentration: 200uM 0.154
